A selection: hits, their analogues and other compounds. The true share with any hit is near 9.4%.
ALDH1A1 inh = inhibitors of human aldehyde dehydrogenase 1A1 | 220,000 compounds, 7.3% hits | P00352 | Purified ALDH1A1, NADH fluorescence, propionaldehyde substrate | AID 1030 | Potency, µM (titrated, usually from 75.3 µM), without a hit: top-dose activity, negative = inhibition, most hits filed as inhibitors; active = well fitted inhibition curve with a large enough effect, not every such curve was filed as active; inconclusive = small, poorly fitted or top-dose-only effect, or another doubt; inactive = no such curve, though single readings can be large or run the other way;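 note: potency is the fitted concentration of half-maximal effect; plate controls were no enzyme wells and a reference inhibitor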
Target sequence (P00352 whole entry, looked up): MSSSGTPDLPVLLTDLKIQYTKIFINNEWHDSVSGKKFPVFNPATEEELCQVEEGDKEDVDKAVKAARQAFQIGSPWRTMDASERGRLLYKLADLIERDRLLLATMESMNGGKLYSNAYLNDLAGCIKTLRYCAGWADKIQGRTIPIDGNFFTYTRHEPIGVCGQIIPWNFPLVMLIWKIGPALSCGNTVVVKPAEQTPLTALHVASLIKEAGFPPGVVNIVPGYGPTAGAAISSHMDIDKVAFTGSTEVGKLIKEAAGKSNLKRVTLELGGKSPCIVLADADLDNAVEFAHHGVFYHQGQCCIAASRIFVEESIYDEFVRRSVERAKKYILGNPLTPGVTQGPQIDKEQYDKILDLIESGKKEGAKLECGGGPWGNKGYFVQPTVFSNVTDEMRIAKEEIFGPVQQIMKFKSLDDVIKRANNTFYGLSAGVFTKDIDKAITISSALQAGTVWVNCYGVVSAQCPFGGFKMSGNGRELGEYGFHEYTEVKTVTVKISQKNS
HTT ATP protect = Huntington cell model cytoprotection by ATP luminescence; Potency, µM (doses to about 56.4 µM), for the others: cytoprotection (ATP increase), hits mostly activators; AID 1471; 230,000 compounds, 0.14% hits; PC12 HTT-Q103 induced, cytoprotection, ATP luminescence, 40 h; note: potency is the fitted concentration of half-maximal effect; % of control where 0% means no effect; nearly all actives have a fitted effect of over 45% in size
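ATP quantification (ATPlite) reports survival of PC12 cells in which tebufenozide, 100 nM final, switches on Htt exon 1 with 103 glutamines linked to GFP; compounds are titrated.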
IMPase cell inh = membrane-permeable compound that blocks inositol monophosphatase | P97697 | CHO-M1 cells, IP1 accumulation, HTRF TR-FRET ratio | inhibition (IP1 accumulation), % at 46.1 µM | 120,000 tested, under 10 active | AID 901; active = well fitted curve in the direction sought with a large enough effect in the signal ratio, not every such curve was filed as active; inconclusive = small, poorly fitted or top-dose-only effect, or a change in a side signal; inactive = no such curve, though single readings can be large or run the other way; the % refers to the signal ratio;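 note: cells stimulated with carbachol in lithium chloride buffer; plate controls were DMSO basal wells for no effect and reference inhibitor wells for full effect; higher means more IMPase inhibition seen as more IP1 and lower FRET ratio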
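CHO-M1, 2000 cells/well, cultured 16–30 h; cpd up to 46 uM; carbachol (50 uM solution, stimulation buffer w/ 50 mM LiCl, pH 7.4), 30 min 37C; IP-One TR-FRET, 10 min RT; Ex 320/Em 665, 620; Hill-fit AC50.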
HPGD block = HPGD (human) dehydrogenase inhibition; purified HPGD, NADH fluorescence kinetic, PGE2 substrate; Potency, µM, without a hit: at the highest dose activity change, negative = inhibition, most hits filed as inhibitors; 150,000 compounds, 4.3% hits; active = well fitted inhibition curve with a large enough effect, not every such curve was filed as active; inconclusive = small, poorly fitted or top-dose-only effect, or another doubt; inactive = no such curve, though single readings can be large or run the other way; note: potency is the fitted concentration of half-maximal effect; % is set by controls: 0 for no effect and ±100 for the full control effect
Target sequence (P15428 whole entry, looked up): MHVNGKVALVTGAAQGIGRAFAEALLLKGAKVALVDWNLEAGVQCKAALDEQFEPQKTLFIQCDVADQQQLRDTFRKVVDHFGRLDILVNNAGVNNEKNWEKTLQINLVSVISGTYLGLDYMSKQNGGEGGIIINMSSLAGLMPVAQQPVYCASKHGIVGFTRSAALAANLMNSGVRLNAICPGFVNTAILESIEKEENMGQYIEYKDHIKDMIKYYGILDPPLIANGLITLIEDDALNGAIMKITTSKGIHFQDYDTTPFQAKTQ
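NADH formation kinetics: reaction with 30 uM PGE2 and 1 mM NAD+ (final), 20 nM enzyme, Tris-HCl pH 8 with Tween 20, after 15 min compound preincubation at room temperature. Fluorescence change, last versus first of five reads.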
IMPase Li inh = membrane-permeable IMPase blocker, potentiated with lithium; CHO-M1 cells, IP1 TR-FRET (IP-One), carbachol + lithium; Potency, µM (titrated, usually from 59.4 µM), for the others: top-dose activity, negative = IMPase inhibition, most hits filed as inhibitors; 210,000 compounds, 0.35% hits;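 note: IP1 builds up when IMPase is blocked and the TR-FRET signal falls; potency is the fitted concentration of half-maximal effect; plate controls were basal vehicle for no effect and high inhibitor control for full effect; nearly all actives have a fitted effect of over 50% in size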
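CHO cells stably expressing M1 receptor (2000/well) were cultured 16–30 h, then exposed to compounds with a small lithium addition for 30 min at 37C. IP1 was measured by TR-FRET competition; AC50 from Hill fits.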
HttQ103 aggreg = mutant huntingtin aggregation inhibition | PC12 HttQ103-GFP aggregates, Acumen cytometry, 40 h | Potency, µM (series often up to 46.1 µM), for the others: at the top dose activity change, negative = inhibition, usual class: inhibitors | 220,000 compounds, 1.1% hits | AID 1688; note: potency is the fitted concentration of half-maximal effect; % is set by controls: 0 for no effect and ±100 for the full control effect; nearly all actives have a fitted effect of over 60% in size
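Using laser scanning cytometry, GFP-positive aggregates were counted after lysis of PC12 cells induced with 100 nM tebufenozide to express HTT exon 1 Q103–GFP. Compounds were tested in titration.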
Starred values were filed as active, the others as inactive; i = inactive; ? = inconclusive; · = not tested or not shown; [ ] = remark or other dose. Unless noted, calls come from the whole dose curve; as a rule, active = well fitted curve in the direction sought with a large enough effect; inconclusive = small, poorly fitted or top-dose-only effect, or another doubt; inactive = no such curve, though single readings can be large; an effect the other way counts as inactive or inconclusive.

SMILES	ALDH1A1 inh	HTT ATP protect	IMPase cell inh	HPGD block	IMPase Li inh	HttQ103 aggreg
CC(=O)Oc1ccccc1N(C(C)=O)S(=O)(=O)c1ccc(C)cc1	-4%	-1%	·	·	7%	-10%
COC(=O)c1ccc(C(NC(=O)OCc2ccccc2)/C(C)=C/[C@@H](C)C(=O)NCc2nc3ccccc3s2)cc1 (stereo partly drawn)	-10%	3%	·	-8%	7%	·
CCCCCCOc1ccc(C(=O)O)cc1C#N	16%	·	·	20µM*	-10%	-10%
COc1ccc(CC(=O)n2nc(-c3ccccc3)nc2NCc2ccco2)cc1	-2%	10%[10 µM]	-3	-13%	37%[38.3 µM]	-10%
CCCCn1nnnc1SCC(=O)Nc1ccc(N(C)C)cc1	25µM*	-9%	11	-8%	-8%[38.3 µM]	10%[9.22 µM]
CC=C(Cl)Cl	0%	-54%	·	0%	-11%	·
CCN1C(=O)c2cccc3c(S(=O)(=O)Nc4ccc(OC)cc4OC)ccc1c23	11µM*	-18%	-7	-7%	1%[38.3 µM]	?
CCOc1ccccc1C(=O)NC1CC2CCCC(C1)N2C1CC1 (stereo not drawn)	-7%	-2%	-4	-5%	2%[38.3 µM]	-1%
NS(=O)(=O)c1ccc(NC(=S)NC2CCCCCC2)cc1	?	-12%[10 µM]	·	-12%	2%	18%
COCCCN1CN(Cc2ccccc2)CNC1=S	8.9µM*	20%[10 µM]	0	-7%	-4%	11%
COc1ccc(Nc2oc(COc3ccc(C)cc3)nc2C#N)cc1	?	-3%[10 µM]	7	25µM*	20%	-9%
O=S(=O)(Nc1nc2ccccc2nc1Cl)c1ccc(Cl)cc1	?	5%[0.074 µM]	·	-10%	-26%	6%
N#Cc1ccccc1Sc1ccccc1C(=O)OCC(=O)N1CCN(C(=O)c2ccco2)CC1	14µM*	1%[10 µM]	10	?	3%[38.3 µM]	18%
CN(C(=O)CSc1nnc2ccccn12)C1CCS(=O)(=O)C1 (stereo not drawn)	-15%	-5%	-5	-16%	20%[38.3 µM]	3%
CN(NC(=O)c1cccc(Cl)c1)c1nc(-c2ccccc2)nnc1C(F)(F)F	0%	·	8	-7%	2%[38.3 µM]	1µM*
Cc1ccc(-c2nnc(Nc3cccc(O)c3)c3ccccc23)cc1S(=O)(=O)N1CCCCC1	·	·	-6	·	·	·
Cc1cccc(N(CC(=O)NCCSCc2ccc(Cl)cc2)S(C)(=O)=O)c1C	·	·	-6	·	·	·
O=C1CCC/C(=N/NC(=O)c2sc3ccccc3c2Cl)C1	·	-18%[10 µM]	·	·	·	-4%[9.22 µM]
Cc1ccc(OCCNC(=O)/C=C/c2ccco2)cc1C	11µM*	-17%[10 µM]	·	·	-1%	21%[9.22 µM]
Cc1cccc(C(=O)NN2C(=O)C3C(c4ccccc4)C=CC(c4ccccc4)C3C2=O)c1 (stereo not drawn)	2%	5%	15	-9%	25%[38.3 µM]	1%
Cc1c(Cl)cccc1NC(=O)CNc1ccccc1F	10µM*	21%[10 µM]	2	·	·	5%
Cc1ccc(S(=O)(=O)N2CCN(C(=O)N(C)C)CC2)cc1	-10%	4%[10 µM]	·	·	0%	-1%[9.22 µM]
COc1ccc(COC(=O)N/C=C/c2ccco2)cc1	28µM*	·	·	·	8%	?
COc1ccc(-c2cc(C(F)(F)F)nc(SCCC(=O)Nc3ccc(O)cc3)n2)cc1	·	·	0	·	·	·
Cc1sc2ncnc(SCc3ccc(C(=O)O)cc3)c2c1C	40µM*	-44%	·	·	3%	7%
SMILES	ALDH1A1 inh	HTT ATP protect	IMPase cell inh	HPGD block	IMPase Li inh	HttQ103 aggreg
COC(=O)c1cc(=O)n(Cc2cccs2)c(=Nc2ccc(F)cc2)s1	10µM*	3%[10 µM]	·	·	15%	-1%[9.22 µM]
O=C(Nc1ccc2oc(=O)ccc2c1)c1ccc(-c2ccc(Cl)cc2)o1	8.9µM*	-22%[10 µM]	-9	·	·	17%
Fc1ccccc1NC(=S)N(CCN1CCCCC1)Cc1ccco1	-10%	-24%	·	·	-6%	3%
c1ccc(SC(Sc2ccccc2)c2ccc3c(c2)OCO3)cc1	0%[13.5 µM]	-7%[10 µM]	·	-2%	9%	·
CN(C)c1ccc(C(CN)c2c[nH]c3ccccc23)cc1 (stereo not drawn)	16µM*	-41%	·	·	15%	-20%
CCN1CCN(C(=O)/C=C/c2ccc(C)o2)CC1	-10%	0%[10 µM]	10	-13%	8%	-2%
Cc1cc(C)n(-c2nc3ccccc3nc2Nc2cccc(C(=O)NCCc3ccccc3)c2)n1	·	·	1	·	·	·
Cc1cccc(NC(=O)c2ccc(C3SCC(=O)N3CCc3ccccc3)cc2)c1C (stereo not drawn)	?	-25%	7	-22%	13%[38.3 µM]	?
COc1ccc(OC)c(S(=O)(=O)Nc2ccc3c(c2)C(=O)OC3)c1	·	12%[10 µM]	·	·	·	-1%[9.22 µM]
Cc1nc2ccccn2c1C(=O)NN	2.2µM*	1%[10 µM]	-2	·	·	-5%
CC(C)Oc1cccc(C(=O)NC(=S)Nc2ccc(Cl)c(C(=O)O)c2)c1	?	-5%	5	-12%	-11%[38.3 µM]	-2%
Cc1cccc(CSCCNC(=O)CN(c2ccccc2)S(=O)(=O)N(C)C)c1	·	·	-3	·	·	·
O=C(CSc1c(Cl)cccc1Cl)N1CCC(c2nc3ccccc3s2)CC1	?	-53%	8	-3%	10%[38.3 µM]	11µM*
Cc1ccc(OCCSc2nc3ccccc3n2CCC(=O)O)cc1C	·	·	-12	·	·	·
CCn1cc(S(=O)(=O)N2CCN(Cc3cccc(Cl)c3)CC2)cn1	14%	-26%	·	·	4%	-11%
COc1cc(/C=N/NS(=O)(=O)c2ccc(C)cc2)ccc1OCc1ccc(C(=O)O)cc1	?	-45%	·	·	3%	15%
CCCCOC1(c2ccccc2)NC(=S)NN=C1c1ccccc1 (stereo not drawn)	0.56µM*	13%[10 µM]	-6	-5%	20%[38.3 µM]	3%
Cc1cccc(CNc2cc(-c3ccc(C(=O)N(C)C)cc3)ncn2)c1	?	0%	·	?	-4%	·
CCc1c(C)c2cc(Cl)c(O)c(CN(C)C)c2oc1=O	?	-8%[0.074 µM]	?	?	?	3.2µM*
O=C1N=c2ccccc2=C1c1[nH]c(=S)[nH]c1O	11µM*	2%[10 µM]	3	-26%	8%	-22%
CCOC(=O)CNC(=O)O[C@@H]1Cc2cc(OC)ccc2O[C@H]1c1cccc(OC)c1	5%	?	·	-8%	9%	·
